# SKKanGAS inh – S. pyogenes SKKanGAS growth inhibitors in kanamycin, primary screen, streptokinase expression inhibitor project, SKKanGAS strain, BacTiter-Glo luminescence. AID 1662, 2009. inhibition, % at 7.5 µM. 6 h. 1.3% of 300,000 active;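 active means mean replicate score, as percent of positive control median, at least 50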;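 further: strain carries kanamycin resistance gene driven by streptokinase promoter and grows in 40 µg/ml kanamycin; loss of luminescence reflects streptokinase promoter inhibition or plain growth inhibition; 0% = median of DMSO wells and 100% = positive control at its reference dose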
# tim23-1 inh – growth inhibitors of tim23-1 mutant yeast, primary screen, luminescence, uHTS; 1.3% of 330,000 active; S. cerevisiae tim23-1 growth, BacTiter-Glo luminescence, 24 h; inhibition, % at 20 µM;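 active means growth inhibition of the mutant yeast at or above 50%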;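 further: temperature-sensitive mutant grown at 25 °C; plate controls were DMSO-treated mutant yeast for no effect and medium wells lacking yeast for full effect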
# tim10-1 inh – growth inhibitors of tim10-1 mutant yeast, primary screen, luminescence, uHTS. S. cerevisiae tim10-1 ts strain growth, BacTiter-Glo, 24 h. inhibition, % at 20 µM. 2.2% of 330,000 active. AID 463190, 2010;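 active means inhibition of at least 40%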;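 further: mutant grown at 25 °C; 0% = DMSO wells with yeast and 100% = wells holding no yeast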
# V-ATPase pH – regulators of yeast V-ATPase proton pumping, primary screen, pHLuorin cytosolic pH fluorescence. S. cerevisiae. response, % at 10 µM. 0.37% of 350,000 active; in the data active means response mostly above about 7.3%, no sharp cut-off; inactive means mostly below about 5.4%; further: actives read high
# TIM10 inh – growth inhibitors of isogenic TIM10 control yeast, primary screen, counter-screen for tim10-1 yeast inhibitor project, luminescence, uHTS; S. cerevisiae TIM10 strain growth, BacTiter-Glo luminescence, 24 h; inhibition, % at 10 µM; 1.4% of 330,000 active;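 active means inhibition of 40% or more at the single tested concentration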;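 further: wild-type TIM10 isogenic control strain grown at permissive 25 °C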
# PfHsp90 set2 – growth inhibition of PfHsp90-expressing yeast, primary screen, antimalarial PfHsp90 inhibitor project, S. cerevisiae, BacTiter-Glo luminescence, single point, set 2 | 0.32% of 310,000 active | BacTiter-Glo ATP, 48 h; yeast lacking PDR1 and PDR3 efflux regulators | AID 504621, 2011 | inhibition, % at 9.4 µM;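 active means every replicate shows inhibition above about 80%, whatever the replicate mean, limit read from the data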;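 further: 0% = DMSO neutral controls and 100% = 20 µM radicicol positive controls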
# tim10-1 confirm – growth inhibitors of tim10-1 mutant yeast, confirmation, single concentration, luminescence, S. cerevisiae | inhibition, % at 20 µM | shares compounds with tim10-1 inh | 56% of 7,400 active | AID 463213, 2010 | S. cerevisiae tim10-1 ts strain growth, BacTiter-Glo, 24 h;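 active means inhibition of yeast growth at or above a set limit in either of two repeat tests at 20 µM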;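 further: tim10-1 mutant grown at permissive 25 °C to find synthetic lethal compounds; 0% = DMSO yeast wells and 100% = medium wells without yeast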
# The depositor's hits bear a star; ? = inconclusive; nt = no result shown. An excerpt weighted towards active compounds, which were near 4.6% of everything screened.
SMILES,SKKanGAS inh,tim23-1 inh,tim10-1 inh,V-ATPase pH,TIM10 inh,PfHsp90 set2,tim10-1 confirm
COCCN(C(=O)CSc1nnc(Nc2ccccc2F)s1)c1c(N)n(Cc2ccccc2)c(=O)[nH]c1=O,3,-5,11,-6,9,nt,nt
CC(C)n1c(-c2ccco2)csc1=Nc1cccnc1,4,35,49*,-2,18,16,32*
CCCCN(CC)c1nc(-c2ccncc2)nc2ccccc12,9,39,43*,-1,25,-65,15
O=C1c2ccccc2C(=O)N1OS(=O)(=O)c1ccccc1,-7,nt,nt,nt,nt,nt,nt
CCCOC(=O)c1ccc(Oc2c(-c3ccc(O)cc3O)n[nH]c2C)cc1,55*,-111,55*,2,21,-40,9
O=C(c1ccccc1)N1CCN(c2ccc([N+](=O)[O-])cc2-n2cccc2)CC1,3,21,15,0,2,-2,nt
O=C(NNC(=O)c1cc(-c2ccccc2)nc2ccccc12)Nc1cccc(Cl)c1,?,22,20,-3,8,-23,nt
Fc1cccc(Cl)c1CSc1ccc2nnc(-c3ccccn3)n2n1,-1,-4,40*,0,36,-18,31*
Cc1ccc(CNC(=O)c2ccc(Cn3nc(C)c(Cl)c3C)o2)cc1,4,12,55*,-1,12,109*,54*
Cc1ccc(NC(=O)c2ccccc2NC(=O)Cc2ccccc2)cc1,-7,32,44*,-2,30,-7,21
CC1CC(C)CN(S(=O)(=O)c2ccc3c(c2)CC(C)N3C(=O)C2CCC2)C1 (stereo not drawn),5,46,43*,-1,21,6,12
CC(C)CC(CO)N1CCN(C(=O)c2ccc(Cl)cc2)CCC1=O (stereo not drawn),0,2,-14,-8,9,-9,nt
CCc1ccc(CN(C)C(=O)c2cc(COc3cccc4cnccc34)on2)cc1,8,40,44*,-3,17,-2,2
CC/C(=N/NC(=O)c1ccc2c(c1)OCO2)c1ccccc1O,7,45,-12,2,22,28,nt
COc1ccc(-c2nc3ccccn3c2NCc2ccc3c(c2)OCO3)cc1,-1,39,42*,7,34,9,13
CCC(C)(C)NC(=O)C(c1ccc(OC)cc1)N(C(=O)CCC(=O)Nc1cc(C)on1)c1cc(OC)ccc1OC (stereo not drawn),3,10,-7,2,15,4,nt
COCCCn1c(N)c(-c2nc3ccccc3n2C)c2nc3ccccc3nc21,9,28,10,0,28,44,nt
Cc1cccc(C)c1NC(=O)CN1C(=O)NC(C)(C2CC2)C1=O (stereo not drawn),nt,4,-10,-1,8,9,nt
CSc1ccccc1OCc1cc(C(=O)N2CCN3CCCC3C2)no1 (stereo not drawn),-1,17,7,-2,3,1,nt
CCNC(=S)NNC(=O)c1cc(-c2ccccc2C)nc2ccccc12,-11,33,46*,1,33,15,46*
CC(NC(=O)C12CC3CC(CC(C3)C1)C2)c1ccc2c(c1)OCCO2 (stereo not drawn),-1,24,45*,2,8,nt,25
CCCCn1c(-c2csc3c2CCC(C)C3)n[nH]c1=S (stereo not drawn),1,39,51*,-2,20,-7,25
Cc1ccc(/C=c2\sc3nc(-c4cccs4)nn3c2=O)o1,-5,-1,13,-6,9,-10,nt
COc1cc(NC(=O)CSc2nnnn2C2CCCC2)cc(OC)c1,-2,-3,97*,2,4,4,-2
COc1ccccc1NC(=O)Cn1c2ccccc2c2nc3n(c(=O)c21)CCS3,1,-2,42*,-3,7,nt,20
SMILES,SKKanGAS inh,tim23-1 inh,tim10-1 inh,V-ATPase pH,TIM10 inh,PfHsp90 set2,tim10-1 confirm
Cc1ccccc1C(=O)Nc1cccc(C(=O)N/N=C/c2cc(Cl)cc([N+](=O)[O-])c2O)c1,11,8,41*,6,18,-39,22
CCOc1ccc(Oc2ccc(NC(=O)CSc3nncn3C)cc2)cc1,nt,10,28,-8,0,nt,nt
CCCCN=c1scc(-c2ccc3c(c2)NC(=O)CO3)n1N=C1CCCC1,9,22,44*,4,32,nt,7
CCN(CC(=O)NCc1cccs1)C(=O)c1cccc(S(=O)(=O)N2CC(C)OC(C)C2)c1 (stereo not drawn),nt,10,-5,nt,12,-6,nt
Cc1cc(Nc2cccc(F)c2)nc(-c2ccccc2O)n1,2,33,43*,-2,37,-85,43*
Cc1nc2cc(NCc3ccccc3O)ccc2n1Cc1ccccc1,3,30,8,-3,21,-12,nt
Cc1ccc(C(=O)N2CCC3(CC2)Oc2ccc(F)cc2C(=O)C32CC(c3cccnc3)=NO2)s1 (stereo not drawn),2,-2,42*,0,-8,-14,25
COc1ccc(-n2c(C)cc(C(=O)COC(=O)Cn3cnc4ccccc43)c2C)cc1,6,35,53*,2,28,-13,28
CC(=O)c1ccc(OCCOc2ccc(Cl)c3cccnc23)cc1,-5,4,12,-3,4,-50,nt
CC(C)(C)NC(=O)c1ccc(NC(=O)CSc2ccccc2)cc1,-1,15,-22,5,-31,15,nt
CCc1ccc2oc(-c3cc(N)ccc3O)nc2c1,10,7,14,-1,24,-10,nt
Cc1cc(C)cc(Nc2ncc3c(n2)CC(c2ccco2)CC3=O)c1 (stereo not drawn),15,37,45*,5,34,15,33*
OCCn1c(-c2ccc3c(c2)OCO3)csc1=Nc1ccccc1,9,44,48*,5,25,53,33*
COc1ccc(S(=O)(=O)Nc2cccc(S(=O)(=O)N3CCCC3)c2)cc1OC,-1,-3,-7,6,5,4,nt
Cc1ccc(NCc2nnc(SCC(=O)c3ccccc3)o2)c(C)c1,2,20,42*,-4,19,nt,25
CSc1ccc(S(=O)(=O)NCc2ccccc2)cc1,-9,42,46*,7,7,-5,31*
N/C(=N\OC(=O)CSc1ccccc1)c1cccc([N+](=O)[O-])c1,-4,31,42*,1,24,-3,40*
CN(Cc1nc2ccccc2c(=O)[nH]1)C(=O)c1cc(C2CC2)nn1-c1ccccc1,nt,18,-5,2,0,40,nt
COCCNC(=O)CN1C(=O)/C(=C/c2ccccc2)Oc2ccc(C(C)(C)C)cc21,35,31,31,-2,13,5,nt
Cn1ccsc1=NC(=O)c1ccc(Cl)c([N+](=O)[O-])c1,-2,-1,-1,5,-7,10,nt
O=C(c1cc2c(s1)CCCC2)N1CCN(S(=O)(=O)c2ccccc2)CC1,-12,31,39,-2,9,-16,nt
